# Laboratory results taken from PubChem BioAssay (NCATS).
# Records with an inconclusive call do not appear. Values without a mark were called inactive. Active and inactive are the calls of the source. Calls come from the whole dose curve; as a rule, active = well fitted cell-killing curve with a large enough effect; inconclusive = small, poorly fitted or top-dose-only effect; inactive = no such curve, though single readings can be large or run the other way.
# Assay: qHTS of pediatric cancer cell lines to identify multiple opportunities for drug repurposing: Primary screen for NB-EBc1 cells (AID 1347095)
# Conditions: NB-EBc1 neuroblastoma viability, CellTiter-Glo luminescence, 48 h; series mostly up to 46 µM; activity change, negative = cytotoxic: at the top concentration
# Description: Drug repurposing or repositioning has been offered as a strategy for drug development in oncology programs. This approach has special potential for childhood cancers and other rare or orphan diseases, where the expected return on new drug development has been a disincentive to pharmaceuticals. […] In this project we exploit the poly-pharmacology of drugs to discover new indications via phenotypic screening of a panel of 19 well-characterized cell lines derived from solid tumors seen in children and adolescents. The goal is to identify approved drugs with previously unrecognized anticancer properties that has the potential to reveal new mechanisms and biological processes involved in carcinogenesis or drug resistance. We employed a titration-based paradigm (quantitative high-throughput screening or qHTS), where all compounds were tested at multiple concentrations for their effect on cell viability. Concentration-response curves (CRCs) were derived directly from the primary screen, and both potency and efficacy values were used to identify compounds with robust bioactivity profiles. We screened the NIH Chemical Genomics Center (NCGC) Pharmaceutical Collection (NPC) and Mechanism Interrogation Plate (MIPE) small molecule collections of approved and investigational compounds against these cell lines; and measured metabolically active cells after 48 hours of compound treatment as a proxy for cell viability. […] Assay Submitter: Nathalia J. Martinez, National Center for Advancing Translational Sciences, National Institutes of Health, Rockville, MD, USA; email: natalia.martinez@nih.gov Shen, M et al. Quantitative high-throughput phenotypic screening of pediatric cancer cell lines identifies multiple opportunities for drug repurposing. Oncotarget 2017 Dec 19;9(4):4758-4772. PMID 29435139.
# The cells were obtained from University of North Carolina (UNC), Pediatric Preclinical Testing Program (PPT), and Coriell Institute (CI). qHTS cell viability assay: Cells were assayed in growth media at a density of 500-1,000 cells/well. Five microliters of cells were dispensed into 1,536-well, white, solid-bottom, TC-treated plates (Greiner Bio One) using a multidrop dispenser and incubated at 37 degrees C, 5% CO2, under a humidified atmosphere for 5 hours. Twenty-three nanoliters of compounds and controls (neutral control DMSO or positive control bortezomib at final concentration of 2.3 µM) were subsequently transferred by Kalypsys pintool. For primary screens, the MIPE collection was tested at 11-point dilutions (final concentrations range from 0.78 nM to 46 µM) and the NPC collection at 8-point dilutions (final concentrations range from 0.59 nM to 46 µM). Compounds tested in follow-up screens were assayed at 11-point dilutions. Cells were incubated for 48 hours, followed by addition of 3 µL of CellTiter-Glo (Promega). After a 15 min incubation at room temperature, samples were analyzed for luminescence intensity using a ViewLux High-throughput CCD imager equipped with clear filters.
# Potency is the fitted concentration of half-maximal effect.
Structure (SMILES),"activity change, negative = cytotoxic",Potency
CCCCC(=O)OCC(=O)[C@H]1[C@H](C)C[C@H]2[C@@H]3C[C@H](F)C4=CC(=O)C=C[C@]4(C)[C@@]3(F)[C@@H](O)C[C@@]21C,15.9%,
C[C@@H](C1=C(CCN(C)C)Cc2ccccc21)c1ccccn1,4.74%,
COc1ccc2nc(SCc3ncc(C)c(OC)c3C)[nH]c2c1,44.5%,
O=C(O)C(=O)Nc1cccc(-c2nn[nH]n2)c1,17.6%,
CC(=O)N(CC(=O)N(C)C)c1ccccc1,-10.3%,
CC(C)(C)c1ccc(O)c(O)c1,,6.11 µM (active)
Cc1cc(C(C)(C)C)c(O)c(C(C)(C)C)c1,17.5%,
CC(CCc1ccc2c(c1)OCO2)NN (stereo not given),17.5%,
CO[C@@H]1[C@@H](OC)[C@H](C)[C@@](O)(CC(=O)O)O[C@H]1[C@H](C)[C@H]1O[C@@]2(CC[C@@](C)([C@H]3CC[C@@](C)([C@@H]4O[C@@H]([C@H]5O[C@](C)(O)[C@H](C)C[C@@H]5C)C[C@@H]4OC4C[C@H](OC)[C@@H](OC)[C@H](C)O4)O3)O2)C[C@H](O)[C@H]1C (stereo not given in full),,0.266 µM (active)
CC(C)(C)C(O)/C=C/c1ccc2c(c1)OCO2 (stereo not given),18.7%,
Cc1oc(-c2ccccc2)nc1CCC(=O)c1ccc(CC2SC(=O)NC2=O)cc1 (stereo not given),-20.8%,
CCCCNc1ccc(C(=O)OCCN(CC)CC)cc1,19%,
CN1CC(=O)N2[C@H](c3ccc4c(c3)OCO4)c3[nH]c4ccccc4c3C[C@@H]2C1=O,12.1%,
N=C(N)c1ccc(OCCCOc2ccc(C(=N)N)cc2)cc1,33.3%,
CC(=O)OCC(=O)Nc1cc(C#N)cc(NC(=O)COC(C)=O)c1Cl,30.5%,
CCOC(=O)C(=O)CCCCCCl,24.5%,
CCOCCn1c(C2CCN(CCc3ccc(C(C)(C)C(=O)O)cc3)CC2)nc2ccccc21,13.8%,
CCCCN(CCN(CCCC)C(=O)N1CCOCC1)C(=O)N1CCOCC1,13.7%,
CC(C)(C)CC(=O)OCC(=O)[C@@]1(O)CC[C@H]2[C@@H]3CCC4=CC(=O)C=C[C@]4(C)[C@H]3[C@@H](O)C[C@@]21C,0.554%,
CCCCCCCCCCCC[N+](C)(C)Cc1ccccc1,18.5%,

Structure (SMILES),"activity change, negative = cytotoxic",Potency
O=C(O)c1ccccc1S,25.3%,
Cc1oc(=O)oc1COC(=O)[C@@H]1N2C(=O)[C@@H](NC(=O)[C@H](N)c3ccccc3)[C@H]2SC1(C)C,13.8%,
COc1cc(C(=O)OC(COCCC(C)C)CN2CCOCC2)cc(OC)c1OC (stereo not given),17.3%,
CCCCCCCC(=O)[O-].CCCCCCCC(=O)[O-].[Zn+2],16.1%,
CN1Cc2cc(C(=O)N3CCC(C4CCNCC4)CC3)ccc2NC(CC(=O)O)C1=O (stereo not given),26%,
Nc1ccc(C(=O)OCC(O)CO)cc1 (stereo not given),18.2%,
CCCC(CCC)(C(=O)OCC)C(=O)OCC,25.7%,
C=CCOc1cc(Cl)ccc1C(=O)NCCN(CC)CC,-56.5%,
Cc1ccc(Cl)c(OCC(O)CNC(C)(C)C)c1 (stereo not given),9.03%,
NC(=O)COCCN1CCN(C(c2ccccc2)c2ccc(Cl)cc2)CC1 (stereo not given),4.27%,
Cc1ccc2c(Cl)cc(Cl)c(O)c2n1,25.1%,
COCCOCC(OC)OC,20.8%,
C[C@H]1C[C@H]2[C@@H]3CCC4=CC(=O)C=C[C@]4(C)[C@H]3C(=O)C[C@]2(C)[C@@]1(O)C(=O)CO,20.2%,
O=C(CCCl)NCCc1ccccc1,-1.51%,
C/C(=N\O)[C@@H](C)NCC(C)(C)CN[C@H](C)/C(C)=N/O,14.3%,
CC(C)C(=O)OCc1cccc(OC(=O)[C@@H]2N3C(=O)[C@@H](NC(=O)Cc4ccccc4)[C@H]3SC2(C)C)c1,8.31%,
Oc1ccc(CCNCCCCCCNCCc2ccccc2)cc1O,-19.5%,
Cc1c(N)cccc1C(F)(F)F,13.8%,
CC(NN)c1ccccc1 (stereo not given),11.9% [at 16.1 µM],
CCCCCC[C@@H](CCC)C(=O)O,-1.72%,
